From ChEMBL document CHEMBL3988442, “University of Dundee, Small-Polar-MMV Screening Library” (2021)
The campaign covered roughly 67,000 compounds. About 300 (0.45%) showed an effect of 50% or more. The entries come from a sample that favours strong results as a whole.

Each compound was assayed against Polyketide synthase Pks13 (Mycobacterium tuberculosis (strain ATCC 25618 / H37Rv)) (UniProt I6X8D2) (assay: Mycobacterium tuberculosis Polyketide synthase 13 Thioesterase (PKS13)). Settings: 30 µM.
Type: functional
Parameters: scale not given: in the data most compounds retested in dose-response had high values

Chain of Polyketide synthase Pks13 (Mycobacterium tuberculosis (strain ATCC 25618 / H37Rv)) (I6X8D2 whole entry): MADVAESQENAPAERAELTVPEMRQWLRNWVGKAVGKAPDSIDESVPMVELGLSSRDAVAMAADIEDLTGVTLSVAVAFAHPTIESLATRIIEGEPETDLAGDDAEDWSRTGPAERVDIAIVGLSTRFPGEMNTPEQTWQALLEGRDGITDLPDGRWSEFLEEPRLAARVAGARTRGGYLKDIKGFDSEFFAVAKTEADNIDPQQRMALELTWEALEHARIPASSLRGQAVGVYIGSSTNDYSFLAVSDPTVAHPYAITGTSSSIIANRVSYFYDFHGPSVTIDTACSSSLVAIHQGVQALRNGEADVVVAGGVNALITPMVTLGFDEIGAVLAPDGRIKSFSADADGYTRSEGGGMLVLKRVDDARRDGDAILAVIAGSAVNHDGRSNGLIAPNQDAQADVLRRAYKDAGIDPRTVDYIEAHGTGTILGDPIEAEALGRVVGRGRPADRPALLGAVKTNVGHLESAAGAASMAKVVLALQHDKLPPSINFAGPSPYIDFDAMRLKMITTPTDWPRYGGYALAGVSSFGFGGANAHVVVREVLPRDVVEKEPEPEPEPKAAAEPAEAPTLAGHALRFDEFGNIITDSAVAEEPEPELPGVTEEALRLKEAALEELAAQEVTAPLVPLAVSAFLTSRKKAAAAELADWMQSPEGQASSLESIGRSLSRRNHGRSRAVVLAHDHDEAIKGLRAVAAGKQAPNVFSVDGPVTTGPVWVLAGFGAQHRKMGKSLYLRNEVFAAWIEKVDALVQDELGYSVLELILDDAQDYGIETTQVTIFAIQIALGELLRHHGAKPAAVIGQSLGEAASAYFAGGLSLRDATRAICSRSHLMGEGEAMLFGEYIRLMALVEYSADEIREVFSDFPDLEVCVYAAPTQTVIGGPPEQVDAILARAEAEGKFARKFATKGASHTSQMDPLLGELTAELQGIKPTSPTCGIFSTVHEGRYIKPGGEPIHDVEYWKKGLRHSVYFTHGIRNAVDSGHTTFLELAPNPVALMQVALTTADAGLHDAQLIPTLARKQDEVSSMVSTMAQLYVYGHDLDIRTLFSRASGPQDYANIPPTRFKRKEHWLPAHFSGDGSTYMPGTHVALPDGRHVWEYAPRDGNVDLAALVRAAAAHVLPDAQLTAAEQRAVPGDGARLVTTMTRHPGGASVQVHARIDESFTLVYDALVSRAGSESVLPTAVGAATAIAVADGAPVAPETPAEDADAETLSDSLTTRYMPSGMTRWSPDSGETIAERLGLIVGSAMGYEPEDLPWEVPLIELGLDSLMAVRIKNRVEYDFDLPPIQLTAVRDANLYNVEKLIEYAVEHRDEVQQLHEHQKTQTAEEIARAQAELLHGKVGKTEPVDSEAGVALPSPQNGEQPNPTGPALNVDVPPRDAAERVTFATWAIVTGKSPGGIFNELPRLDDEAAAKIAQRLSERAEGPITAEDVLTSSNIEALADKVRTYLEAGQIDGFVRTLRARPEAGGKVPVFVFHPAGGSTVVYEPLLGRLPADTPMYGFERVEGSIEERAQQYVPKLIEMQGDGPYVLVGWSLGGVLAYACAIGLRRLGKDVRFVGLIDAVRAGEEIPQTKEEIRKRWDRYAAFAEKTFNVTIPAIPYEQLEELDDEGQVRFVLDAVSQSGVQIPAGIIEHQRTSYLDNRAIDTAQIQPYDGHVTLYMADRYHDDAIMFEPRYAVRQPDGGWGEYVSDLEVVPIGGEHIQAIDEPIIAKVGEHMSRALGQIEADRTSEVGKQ

Structure (SMILES)	Percent Effect [%]
O=C(Nc1cccnc1)[C@@H]1COC[C@H]2CN(C3CCCC3)C[C@H]21	-9.56
O=C1O[C@@H]2CN(c3ccncc3)C[C@@H]2N1CCCc1ccc(F)cc1	-35.8
CCOCC(=O)N1C[C@H]2CN(CC3CC3)C(=O)[C@H]2C1	-37.5
Cc1ccc(C(=O)NC(C)CN2CCCC2=O)c(=O)[nH]1 (stereo not given)	-2.59
O=C(c1cnccn1)N1CCN2C[C@H](OCc3ccccn3)C[C@H]2C1	-10.5
Cc1ccc(C(=O)N(C)Cc2cc(C)on2)cn1	143
O[C@]12CCNC[C@H]1CN(c1ccnc3ccccc13)CC2	-11.7
CC(C)c1cc(C(=O)N2C[C@H]3CC[C@@H]2CN(Cc2ccccn2)C3)no1	-30.6
COCCNC(=O)c1nc(-c2cn(C)cn2)n2ccccc12	21.3
Cc1cc(C)c2cc(CNCc3cccnc3)c3nn(C)c(=O)n3c2c1	112
O=C(c1ccc(-n2cc(Br)cn2)cc1)N1CCN(c2cnccn2)CC1	81.5
O=C1CNc2ncnc(N3CCN(Cc4ccccc4F)CC3)c2N1	84.6
O=C(c1ccccc1)C1CCN(c2cncc(-n3cccn3)n2)CC1	75.5
Cc1ccc(CNC(=O)NCCCn2nc3ccccn3c2=O)s1	96.8
CC1CCc2nc(O)c(C(=O)NCCCN3CCN(C)CC3)cc2C1 (stereo not given)	82.6
Cc1cc(NCc2cccc(C#N)c2)ccc1Br	58.5
CS(=O)(=O)N1CCO[C@@H]2CN(Cc3ccncc3)C[C@@H]2C1	-14.9
CC(C)N1CCO[C@H]2CN(C(=O)c3ccncc3F)C[C@H]21	-27
CCN1CC(C(=O)N2CCN(c3nsc4ccccc34)CC2)CCC1=O (stereo not given)	105
Cc1noc(C)c1CN1C[C@H](OCC2CCN(C)CC2)[C@H]2COC[C@H]21	-13.4
CSc1ccc2cc(CN(C)CCO)c(=O)[nH]c2c1	67
Cc1ccnc(OC[C@@]23CCO[C@@H]2CCN(S(C)(=O)=O)C3)n1	-29.2

Structure (SMILES)	Percent Effect [%]
Cn1ccnc1C(=O)N1C[C@@H]2CCN(c3cnccn3)C[C@@H]2C1	124
Cc1cc(C)n(-c2cncc(NCCNC(=O)C(C)(C)C)n2)n1	27
O=C(C1CC1)N1CC[C@H]2C(=O)N(c3ccsc3)CCO[C@H]2C1	-24.6
CCOc1c(Cl)cccc1NS(=O)(=O)c1cc(C)c(C(=O)O)s1	-18.8
c1ccc2oc(CCCN3CCCC3Cn3cncn3)nc2c1 (stereo not given)	-10.8
O=c1c(NCCCO)c(N2CCN(c3ccccc3)CC2)c1=O	4.71
CN(C)C(=O)c1cn[nH]c1C1(C)CCN(c2ncccn2)CC1	72.9
O=C1CN([C@@H]2CC[C@@H](NS(=O)(=O)c3ccccc3)[C@H]2O)CCN1	0.207
CN1CCN(C(=O)[C@@H]2CCO[C@@H]3CCN(c4ncccn4)C[C@@H]32)CC1	-7.46
Cn1cnc(-c2nc(C(=O)NC3CC3)c3ccccn23)c1	113
Cc1cc(C)c2cc(CNCc3ccco3)c3nn(C)c(=O)n3c2c1	-29.8
CCN(CC)C(=O)CCNc1cncc(-n2nc(C)cc2C)n1	10.2
CC(C)(C)c1ncc(CNc2ccccc2SCCC(N)=O)s1	4.25
Cc1ccc(N2CC[C@@H]3CN(Cc4cc[nH]n4)C[C@@H]3C2)nn1	3.96
O=C(c1cccnc1)N1CCN2C(=O)N(Cc3ccc(F)cc3)C[C@H]2C1	2.86
CNC(=O)CC1CC2(CCN(c3ncccn3)CC2)c2ccccc21 (stereo not given)	-25.9
O=C(NC[C@H]1C[C@@H]2CN(C(=O)c3ccno3)C[C@@H]2O1)C1CCC1	-26.6
Cc1cccc(OC2CCN(c3ccc(C#N)cn3)CC2)n1	22.3
Cc1ccc(N2CCO[C@H]3CN(Cc4ccc(F)cc4)C[C@H]32)nn1	4.79
CN(C)[C@H]1C[C@@H](Cc2cc(-c3ccc(F)cc3)on2)C1(C)C	-26.6
CN1CCc2c(sc3c2C(=O)NC(/C=C/c2ccccc2)N3)C1 (stereo not given)	33.3
c1ccc2c(c1)CCN(c1ncnc3sc4c(c13)CCNC4)C2	-23.8

Structure (SMILES)	Percent Effect [%]
CN1C[C@@H]2CN(C(=O)NCc3ccccc3)CCC[C@]2(C(=O)O)C1	-22.8
O=C(c1ccc(-n2ccnc2)cc1)N1CCCC1	-36.5
CC(=O)NC[C@@]1(COc2cnccn2)C[C@@H](O)[C@@H](O)C1	-8.58
O=C1[C@@H]2CCN(CC3CC3)C[C@@H]2OCCN1c1ccsc1	2.34
CC(=O)c1ccc(N2CCCC(CO)(CCOc3ccccc3)C2)nc1 (stereo not given)	15.6
CC(C)[C@H](NC(=O)c1cccc(CCC(C)(C)O)c1)C(N)=O	5.12
Cn1cc(NC(=O)c2ccccn2)cc(Cl)c1=O	-33.4
Cc1cc(CN2C[C@@H]3COC[C@@H](C(=O)N4CCCCO4)[C@@H]3C2)oc1C	-7.51
NC(=O)CCC(=O)N1CCc2[nH]nc(-c3ccc4c(c3)OCO4)c2C1	-10.3
COCCc1noc(-c2cn(Cc3ccccc3C)nn2)n1	-13.8
Cn1cc(Br)c(C(=O)NCCn2cc(Br)cn2)n1	-18.6
C=Cn1ncc(CN2C[C@@H]3C[C@@H](O)CN3C[C@@H]2Cc2ccccc2)c1C	-6.39
Cn1c(NCC(=O)N2CCCCC2)c(C#N)c(=O)n(C)c1=O	-9.87
CC(=O)NCCNC(=O)c1sc(-c2ccc(C)cc2C)nc1C	-6.1
C[C@@H]1C[C@@H]2CCN(C(=O)c3ccncn3)C[C@H]2O1	-3.96
CNC(=O)CN1CCO[C@H]2CN(C(=O)C3CC3)C[C@H]21	-29
CNC(=O)N1CCc2cc(C(=O)N(C)C)c(NCC3CC3)nc2CC1	4.02
O=C1[C@H]2CN(c3ncccn3)C[C@H]2CN1CCN1CCCC1	-2.18
Cc1cnc(CNC(=O)[C@@]23CCO[C@@H]2CCN(c2ncccn2)C3)cn1	-4.01
COc1ccc(C2(C(=O)N3CC[C@@]4(O)CCNC[C@H]4C3)CCCC2)cc1	-3.94
O=C1CNc2ncnc(N3CCN(Cc4ccccc4)CC3)c2N1	-2.51
O=C(c1cc(-c2ccco2)nc2c(Cl)cccc12)N1C[C@H]2CNC[C@H]2C1	-42.7

Structure (SMILES)	Percent Effect [%]
c1coc(CN2C[C@@H]3OCCN(CCN4CCCC4)[C@@H]3C2)c1	-17.4
Cn1nc(C2CCNC2)c2c(C(=O)NCC(F)(F)F)cc(C3CC3)nc21 (stereo not given)	-7.7
COC(=O)NCC(=O)NCC(C)(C)c1cccc(C(F)(F)F)c1	-4.12
O=C(C1CCCO1)N1C[C@@H]2CCN(c3cnccn3)C[C@@H]2C1 (stereo not given in full)	-10.1
COC(=O)CNC(=O)c1sc(-c2ccc(Cl)s2)nc1C	51.9
CN(C)C[C@H]1OC[C@@H]2CCN(C(=O)NCc3cccc(F)c3)C[C@@H]21	-18.3
Cc1nc(C(=O)N(C)CC(F)(F)C(F)(F)F)c2ccccn12	132
COCCCC1CCN([C@@H]2c3ccccc3C3(CCNCC3)[C@H]2O)CC1	-6.55
Cc1cc(N2CCCC2c2cnccn2)ncn1 (stereo not given)	-32.2
Cc1cnc(N2C[C@@H]3[C@@H](C2)OCC(=O)N3CCN(C)C)nc1	3.47
CCC(O)CN1CCN(C(=O)c2ccc(N(C)C)nn2)CC1 (stereo not given)	5.36
O=C(c1ccccc1)N1C[C@@H]2CC[C@H](C1)N(C(=O)CN1CCOCC1)C2	-38.5
Cc1cccc(CO[C@@H]2CC[C@H]3[C@H]2OCCN3Cc2nccs2)n1	-27.1
Cc1nnc([C@H]2CC[C@@H]3[C@@H](CCN3Cc3c(C)noc3C)O2)o1	-7.83
CCS(=O)(=O)N1CCc2cc(C(=O)N(C)C)c(NCC3CC3)nc2CC1	-30.5
CN1CCN2C[C@@H](CO)[C@H](c3ccccc3)[C@H]2C1	1.92
CN(Cc1ccc(N2CCOCC2)cc1)Cc1noc(C(C)(C)C)n1	21.8
Cn1c(NCCC(=O)N2CCCC2)c(C#N)c(=O)n(C)c1=O	1.71
CCCN1CCCC1c1nc(Cc2ccc(F)cc2)no1 (stereo not given)	-12.9
Fc1cnc(N2CCO[C@H]3CN(CC4CCCC4)C[C@H]32)nc1	-14.5
CN(C)c1ccc(-c2nnc([C@H]3CCN(C4CCCCC4)C3)o2)cc1	58.9
CN(C)C(=O)[C@H]1C[C@@H]2CCN(C3CCOCC3)C[C@H]2O1	-11.1

Structure (SMILES)	Percent Effect [%]
COC(=O)CNC(=O)c1cn(-c2ccccn2)c(=O)c2ccccc12	41.4
COc1ccccc1CN1CCCC(Cc2nccnc2N)C1 (stereo not given)	-2.41
COCCCN1C(=O)CC[C@H]2CN(Cc3cc4ccccc4o3)CC[C@H]21	-4.88
Cc1ccnc(OC[C@]23COC[C@H]2CN(C(=O)c2ncccn2)C3)n1	64
COCCN1CCc2cc(C(=O)NC(C)C)c(NCC3CC3)nc2CC1	45.7
Cc1cnn(CC2CN(Cc3nnc(C(C)C)o3)CCO2)c1 (stereo not given)	-12.6
Fc1cnc(N2CCO[C@H]3CN(CC4CCCCC4)C[C@H]32)nc1	-51
CC(=O)N1CC[C@H]2N(C)CC[C@@]2(C(=O)Nc2cccnc2)CC1	-11.6
COc1ccc(CN2C[C@@H]3OCC(=O)N(Cc4nccn4C)[C@@H]3C2)cc1	-29.9
Fc1ccc(CN2CCO[C@H]3[C@H](OCCN4CCCC4)CC[C@@H]32)cc1	-7.44
COCCN1CCCC2(CCN(c3nccc4ccccc34)C2)C1=O (stereo not given)	10.3
Cn1cncc1-c1nnc([C@H]2CCN(Cc3cccnc3)C2)o1	-26
COc1ccc(NC(C)C(=O)N2CCCC2)cn1 (stereo not given)	67.9
CC1=N[C@@]2(CC[C@@H]3CN(S(C)(=O)=O)C[C@@H]32)C(=O)N1CC(C)C	75.9
O=C1O[C@@H]2CN(c3ccccn3)C[C@@H]2N1CCCc1ccc(F)cc1	-15.8
CC(C)N1C(=O)CO[C@H]2CCN(C(=O)c3ccc4c(c3)CCC4)CC[C@@H]21	13
O=C(CSCC1CC1)N1C[C@@H]2CC[C@H](C1)N(Cc1ccccn1)C2=O	-35
Cc1nc2c(Nc3cccc(C#N)c3)nc(N)nc2n1C	58.8
N#Cc1cc(C#N)c(SCC(=O)Nc2ccc(F)cc2)nc1N	65.2
CC1CCN(S(=O)(=O)c2cccn(CC(=O)NC3CCCC3)c2=O)CC1	3.17
O=C1CC(c2ccc(F)c(F)c2)c2snc(C(=O)O)c2N1 (stereo not given)	68.8
O=c1[nH]c2cc3c(cc2cc1CN1CCCC1c1ccccn1)OCO3 (stereo not given)	78.6
